PubChem BioAssay AID1212 (NMMLSC, 2008)
Unmarked numbers belong to inactive results. Activity calls are given as the source filed them.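 The calls were made as follows: active = blocks over 60% of fluorescent estradiol binding at 10 µM; inactive = the rest.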

These compounds were tested against G-protein coupled estrogen receptor 1 (Homo sapiens) (UniProt Q99527) (assay: GPR30 competitive binders vs fluorescent estrogen, primary screen, cell-based, Cos7 GPR30-GFP, flow cytometry, 10 µM (AID 1212)). Conditions: fluorescent estrogen competition, at 10 µM; hits give high values.

Compound	inhibition	outcome
COc1ccc(C2(CN)CCCC2)cc1	10%	
CCNCC1(c2ccc(OC)c(OC)c2)CCCC1	7%	
COc1ccc2[nH]cc(CCN=C(N)N)c2c1		inactive
N=c1c[n+](CCc2ccc(O)cc2)[n-]o1		inactive
COc1cc2c(cc1OC)CC(C)(C)NC2	3%	
COc1ccc(C2(CN)CCCC2)cc1OC		inactive
O=C1C2CCN(CC2)C1Cc1ccc(O)cc1 (stereo not drawn)		inactive
CC1(C)CC(CCNCc2ccc3c(c2)OCO3)(Cc2ccccc2)CCO1 (stereo not drawn)		inactive
